Measurements as given in PubChem BioAssay (NCATS).
Records with an inconclusive call do not appear. Activity calls are given as the source filed them. Calls follow the shape of the dose curve; as a rule, active = well fitted curve in the direction sought with a large enough effect; inconclusive = small, poorly fitted or top-dose-only effect, or another doubt; inactive = no such curve, though single readings can be large; an effect the other way counts as inactive or inconclusive.

Assays:
CRL-7250 = normal cell line; assay: Cytotoxic Profiling of Annotated Libraries Using Quantitative High-Throughput Screening (AID 1296008); conditions: Five cell lines viability, CellTiter-Glo ATP luminescence, 48-72 h; max response: hits give low values; also: nearly all actives have a fitted effect of over 60% in size; as to max response: % is scaled to controls: 0 for no effect and ±100 for the full control effect
Procedure, shortened: (§1)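 Compounds were pin-transferred onto cells and incubated 48 or 72 hr at 37 degree Celsius, 95% humidity. CellTiter-Glo was added, plates sat 10 min at room temperature, then ATP-coupled luminescence was imaged as the viability read-out.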

HaCat [1] = assay: as above; conditions: Five cell lines viability, CellTiter-Glo ATP luminescence, 48-72 h; max response: hits give low values
Procedure, shortened: as §1

KB-3-1 = assay: as above; conditions: Five cell lines viability, CellTiter-Glo ATP luminescence, 48-72 h; max response: hits give low values
Procedure, shortened: as §1

NIH3T3 = assay: as above; conditions: Five cell lines viability, CellTiter-Glo ATP luminescence, 48-72 h; max response: hits give low values
Procedure, shortened: as §1

HACAT [2] = assay: qHTS assay to identify novel small-molecules to repurpose for Merkel cell carcinoma treatment (AID 1296009); conditions: MCC and control cell lines, CellTiter-Glo viability, 72 h; at 44.8 µM (top of the series) unless noted; also: nearly all actives have a fitted effect of over 60% in size
Procedure, shortened: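 Cells exposed to NPC (8-point) and MIPE (11-point) compound dilutions for 72 hr at 37 degree celsius; viability read by CellTiter-Glo luminescence, normalized to no-cell and DMSO in-plate controls.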

C33A = assay: Primary qHTS to identify gynecologic anti-cancer compounds using libraries of approved drugs and bioactive compounds (AID 1345084); conditions: Gynecologic cancer cell panel viability, ATPlite luminescence, 48 h; series mostly up to 57.5 µM; also: % is scaled to controls: 0 for no effect and ±100 for the full control effect; nearly all actives have a fitted effect of over 55% in size
Procedure, shortened: (§2)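 ATP-based viability (ATPlite), 1,000 cells/well, 16 h pre-incubation, 48 h compound at 37 C, 5% CO2, 15 min RT before read.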

CAOV3 = assay: as above; conditions: Gynecologic cancer cell panel viability, ATPlite luminescence, 48 h; series mostly up to 57.5 µM
Procedure, shortened: as §2

CASKI = assay: as above; conditions: Gynecologic cancer cell panel viability, ATPlite luminescence, 48 h; series mostly up to 57.5 µM
Procedure, shortened: as §2

Es-2 = assay: as above; conditions: Gynecologic cancer cell panel viability, ATPlite luminescence, 48 h; series mostly up to 57.5 µM
Procedure, shortened: as §2

HeLa = assay: as above; conditions: Gynecologic cancer cell panel viability, ATPlite luminescence, 48 h; series mostly up to 57.5 µM
Procedure, shortened: as §2

Hek293T = assay: as above; conditions: Gynecologic cancer cell panel viability, ATPlite luminescence, 48 h, control line for the selectivity index; series mostly up to 57.5 µM
Procedure, shortened: as §2

JEG-3 = assay: as above; conditions: Gynecologic cancer cell panel viability, ATPlite luminescence, 48 h; series mostly up to 57.5 µM
Procedure, shortened: as §2

OV90 = assay: as above; conditions: Gynecologic cancer cell panel viability, ATPlite luminescence, 48 h; series mostly up to 57.5 µM
Procedure, shortened: as §2

O=S1(=O)CCN(Cc2cc(NCC3CCOCC3)c3[nH]c(-c4ccccc4)cc3c2)CC1
inactive: max response (CRL-7250) -9.27% | outcome (HaCat [1]) | max response (KB-3-1) 4.46% | max response (NIH3T3) -21.1% | outcome (HACAT [2]) | Potency (C33A) | Potency (CAOV3) | Potency (CASKI) | Potency (Es-2) | Potency (HeLa) | Potency (Hek293T) | Potency (JEG-3) | Potency (OV90)

COc1cc(F)c(C(C)C)cc1-c1ccc(C(F)(F)F)cc1CN1C(=O)OC(c2cc(C(F)(F)F)cc(C(F)(F)F)c2)C1C (stereo unspecified)
inactive: max response (CRL-7250) 3.77% | outcome (HaCat [1]) | outcome (KB-3-1) | outcome (NIH3T3) | outcome (HACAT [2]) | Potency (C33A) | Potency (CAOV3) | Potency (CASKI) | Potency (Es-2) | Potency (HeLa) | Potency (Hek293T) | Potency (JEG-3) | Potency (OV90)

CC1(C)CC[C@]2(C(=O)O)[C@H](O)C[C@]3(C)C(=CCC4[C@@]5(C)CC[C@H](O[C@@H]6O[C@H](CO[C@@H]7OC[C@H](O)[C@H](O)[C@H]7O[C@@H]7OC[C@H](O)[C@H](O)[C@H]7O)[C@@H](O)[C@H](O)[C@H]6O)C(C)(C)C5CC[C@]43C)[C@@H]2C1 (stereo partly specified)
inactive: outcome (CRL-7250) | outcome (HaCat [1]) | outcome (KB-3-1) | max response (NIH3T3) -3.93% | outcome (HACAT [2]) inactive [at 9.27 µM] | activity change, negative = cytotoxicity (C33A) 3.19% [at 11.6 µM] | activity change, negative = cytotoxicity (CAOV3) 6.12% [at 11.6 µM] | activity change, negative = cytotoxicity (CASKI) -7.68% [at 11.6 µM] | activity change, negative = cytotoxicity (Es-2) -0.336% [at 11.6 µM] | activity change, negative = cytotoxicity (HeLa) -1.57% [at 11.6 µM] | activity change, negative = cytotoxicity (Hek293T) -1.34% [at 11.6 µM] | activity change, negative = cytotoxicity (JEG-3) 14% [at 11.6 µM] | activity change, negative = cytotoxicity (OV90) 2.79% [at 11.6 µM]

CC(=O)O[C@@H]1CC2C(C)(C)C(=O)C=C[C@]2(C)C2CC[C@@]3(C)[C@H](c4ccoc4)OC(=O)[C@H]4O[C@]43[C@@]21C (stereo partly specified)
inactive: outcome (CRL-7250) | outcome (HaCat [1]) | outcome (KB-3-1) | max response (NIH3T3) -4.81% | outcome (HACAT [2]) inactive [at 17.4 µM] | Potency (C33A) | Potency (CAOV3) | Potency (CASKI) | Potency (Es-2) | Potency (HeLa) | Potency (Hek293T) | Potency (JEG-3) | Potency (OV90)

C/C=C(\C)C(=O)OC1C[C@@]2(COC(C)=O)O[C@H]2/C=C\[C@@]2(C)O[C@@H]2[C@H]2OC(=O)C(COC(C)=O)=C12 (stereo partly specified)
inactive: max response (CRL-7250) -2.2% | outcome (HaCat [1]) | max response (KB-3-1) 7.77% | max response (NIH3T3) 3.22% | outcome (HACAT [2]) inactive [at 17.4 µM] | Potency (C33A) | Potency (CAOV3) | Potency (CASKI) | Potency (Es-2) | Potency (HeLa) | Potency (Hek293T) | Potency (JEG-3) | Potency (OV90)

COc1cc(C(=O)NC(=S)Nc2cccc(NC(=O)c3ccccc3)c2)cc(OC)c1OC
inactive: max response (CRL-7250) -13% | outcome (HaCat [1]) | max response (KB-3-1) 6.94% | max response (NIH3T3) 4.46% | outcome (HACAT [2]) | Potency (C33A) | Potency (CAOV3) | Potency (CASKI) | Potency (Es-2) | Potency (HeLa) | Potency (Hek293T) | Potency (JEG-3) | Potency (OV90)

COc1cccc(N2CCN(C3=Nc4c(F)cccc4[C@H](CC(=O)O)N3c3cc(C(F)(F)F)ccc3OC)CC2)c1
inactive: max response (CRL-7250) 3.02% | outcome (HaCat [1]) | max response (KB-3-1) -13.7% | max response (NIH3T3) 3.41% | outcome (HACAT [2]) | Potency (C33A) | Potency (CAOV3) | Potency (CASKI) | Potency (Es-2) | Potency (HeLa) | Potency (Hek293T) | Potency (JEG-3) | Potency (OV90)

C/C=C(/C)C(=O)OC1C=C2C3C(C)C(C)C(OC(=O)C(C)C(C)O)CC3(C)CCC2(C)C2(C)CC(OC(C)=O)C3C(C)(C)C(O)C(=O)CC3(C)C12 (stereo unspecified)
inactive: max response (CRL-7250) 0.415% | outcome (HaCat [1]) | max response (KB-3-1) 5.54% | max response (NIH3T3) -9.86% | outcome (HACAT [2]) inactive [at 17.4 µM] | Potency (C33A) | Potency (CAOV3) | Potency (CASKI) | Potency (Es-2) | Potency (HeLa) | Potency (Hek293T) | Potency (JEG-3) | Potency (OV90)

CC/C=C\CC1C(=O)C=CC1(CCCCC1CCC(=O)O1)OC(C)=O (stereo unspecified)
inactive: outcome (CRL-7250) | outcome (HaCat [1]) | max response (KB-3-1) 4.62% | max response (NIH3T3) 4.76% | outcome (HACAT [2]) | Potency (C33A) | Potency (CAOV3) | Potency (CASKI) | Potency (Es-2) | Potency (HeLa) | Potency (Hek293T) | Potency (JEG-3) | Potency (OV90)

CC(=O)OC1CC(C)C2(CCC3(CC(=O)OC3O)O2)C2(C)CCCC(C)(C)C12 (stereo unspecified)
inactive: outcome (CRL-7250) | outcome (HaCat [1]) | max response (KB-3-1) 0.411% | max response (NIH3T3) 0.0681% | outcome (HACAT [2]) inactive [at 17.4 µM] | Potency (C33A) | Potency (CAOV3) | Potency (CASKI) | Potency (Es-2) | Potency (HeLa) | Potency (Hek293T) | Potency (JEG-3) | Potency (OV90)

Cc1cc(NC(=O)NCCN2CCC(O)(Cc3ccccc3)CC2)c2ccccc2n1
inactive: max response (CRL-7250) 2.34% | outcome (HaCat [1]) | max response (KB-3-1) -1.93% | outcome (NIH3T3) | outcome (HACAT [2]) | Potency (C33A) | Potency (CAOV3) | Potency (CASKI) | Potency (Es-2) | Potency (HeLa) | Potency (Hek293T) | Potency (JEG-3) | Potency (OV90)

C/C=C/C1=CC2=C(CO1)C(=O)C(C)(OC(=O)c1c(C)cc(O)cc1OC)C(O)C2 (stereo unspecified)
inactive: max response (CRL-7250) 3.73% | outcome (HaCat [1]) | max response (KB-3-1) 2.17% | max response (NIH3T3) 1.21% | outcome (HACAT [2]) | Potency (C33A) | Potency (CAOV3) | Potency (CASKI) | Potency (Es-2) | Potency (HeLa) | Potency (Hek293T) | Potency (JEG-3) | Potency (OV90)
